The list is not random: actives were taken first. Their share in the collection is about 2.2%.
Arbovirus inh: antivirals against arbovirus infection, primary screen, cell-based, full library, 10K replicate subset. arbovirus infection cell-based antiviral screen. inhibition, % at 10 µM. hit rate 0.37% among 200,000. AID 1251, 2008; in the data active = inhibition above about 30%
Efa HMGR inh: inhibitors of E. faecalis class II HMGR, primary screen, biochemical, Enterococcus faecalis; HMG-CoA reductase (Enterococcus faecalis, mvaE); purified E. faecalis HMGR, NADPH absorbance 340 nm kinetic; inhibition, % at 10 µM; hit rate 0.41% among 190,000; AID 1066, 2008;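 active = inhibition above a set limit, the median over all tested compounds plus 3 SD, cut at about 9.5% in these data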;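 also: enzyme runs in reverse so mevalonate oxidation gives rising NADPH absorbance; 0% = complete reaction with DMSO and 100% = background rate lacking mevalonate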
Redox H2O2 prof: compounds producing H2O2 with reducing agent – biochemical, NIH compound library profiling, artefact control for MLSCN library redox annotation, primary screen; AID 878, 2007; DTT-dependent redox cycling H2O2, phenol red/HRP absorbance; 100% = 100 µM peroxide control, 0% = buffer; activation, % at 10 µM; hit rate 0.03% among 200,000;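 active = activation of at least 50% relative to the plate's high and low controls in the primary single-dose screen; inactive = activation below 50%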;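 also: compound incubated with DTT at 0.8 mM final as the reducing agent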
Insulin prom up: insulin promoter activators in MIN6 cells, imaging, high-content screening, mouse beta cells | MIN6 insulin promoter-GFP reporter; stronger effect = higher value | z-score at 5 µM | hit rate 0.3% among 190,000 | AID 1625, 2009;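 active = z-score above 3 at 5 µM with at least 500 cells counted in the well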
p47phox inh: p47phox/p22phox peptide binding inhibitors, primary screen, biochemical, uHTS, NADPH oxidase regulatory subunit; inhibition, % at 24.7 µM; fluorescence polarization, 2 h; hit rate 0.53% among 220,000;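 active = inhibition above about 30%, limit read from the data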;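 also: 0% = p47phox with labelled peptide and 100% = labelled peptide alone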
Target sequence (P14598 whole entry, looked up): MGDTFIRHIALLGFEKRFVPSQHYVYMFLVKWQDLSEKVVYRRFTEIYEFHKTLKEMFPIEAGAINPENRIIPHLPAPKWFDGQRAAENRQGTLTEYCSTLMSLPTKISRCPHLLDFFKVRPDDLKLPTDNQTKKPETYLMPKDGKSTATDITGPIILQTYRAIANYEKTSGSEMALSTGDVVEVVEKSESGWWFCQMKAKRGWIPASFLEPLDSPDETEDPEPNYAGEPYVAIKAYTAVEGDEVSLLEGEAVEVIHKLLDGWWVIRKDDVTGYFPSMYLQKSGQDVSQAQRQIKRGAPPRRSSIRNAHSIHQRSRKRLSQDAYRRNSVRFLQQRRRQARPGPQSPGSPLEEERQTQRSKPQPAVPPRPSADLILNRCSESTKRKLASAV
Autophagy HCS: autophagy modulators in MEF cells, primary screen, imaging, high-content, MEF GFP-LC3; MEF GFP-LC3 puncta imaging; test concentration mostly 10 µM; calls only at 10 µM (by protocol); hit rate 0.98% among 190,000; AID 463193, 2010;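 active = percentage of spot-positive cells more than 3 SD above its plate mean, without a fluorescence outlier flag or 80% toxicity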;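 also: spot-positive cell cutoff set from DMSO-treated cells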
Active calls of the source: *; i = inactive; . = no result given; + = active, no number.

SMILES	Arbovirus inh	Efa HMGR inh	Redox H2O2 prof	Insulin prom up	p47phox inh	Autophagy HCS
COC(=O)C1=C(C)N(Cc2ccco2)C(=O)N[C@H]1c1cccc(C(F)(F)F)c1	6.1	-6.4	0.3	0.3	0.8	i
O=[N+]([O-])C(/C=C(\Cl)[N+](=O)[O-])=C1N(Cc2ccc(Cl)nc2)CCN1Cc1ccc(Cl)nc1	1.7	13.4*	0.5	.	-6.8	i
O=C(NCc1ccccc1)c1ccc(COCC(F)(F)F)o1	-0.6	-2.2	-0.2	-0.06	-6.8	i
COCCNC(=O)/C(C#N)=C/c1cccs1	.	.	.	-0.02	-26.8	.
C/C(CCC(C)C)=N\NC(=S)Nc1cc(S(=O)(=O)N2CCOCC2)ccc1N1CCOCC1	1.2	-3.8	-1.3	-0.52	-10.3	i
Cc1ccccc1-n1c(C)cc(/C=N/Nc2ccc([N+](=O)[O-])cn2)c1C	1.1	-3.4	0.8	0.2	0.5	+
OC1CCN(c2cc(-c3ccccc3)nc3cc(-c4ccc(F)cc4)nn23)CC1	0.1	0.9	-1.7	-0.8	-36.0	i
O=C(NC1C=CS(=O)(=O)C1)c1sc2ccccc2c1Cl (centres undefined)	20.4	-1.5	-0.7	3.86*	-8.9	i
CCOC(=O)C1=Nc2ccccc2C1=[N+]=[N-]	45.0*	-10.9	0.5	-2.82	-14.8	i
Cc1[nH]n(-c2ccccc2)c(=S)c1C=Nc1cccc([N+](=O)[O-])c1	1.0	3.6	-7.2	0.33	89.0*	i
Cc1ccc(C(=O)NC(C)c2ccc3c(c2)OCO3)s1 (centres undefined)	13.0	13.3*	-0.1	0.1	-6.3	i
COc1ccc(-c2csc(NC(=O)CSc3nc(SC)ns3)n2)cc1	17.7	-7.5	-0.2	-0.15	-30.0	i
O=c1oc2ccccc2c(O)c1/C=C1\C=Nc2ccccc21	-12.7	-4.9	-6.4	.	45.9*	i
c1ccc(CNCc2ccc3c(c2)OCO3)nc1	-5.3	1.3	0.4	.	-3.8	i
O=C(NCc1n[nH]c(=S)n1-c1ccccc1)c1cccs1	3.9	12.0*	-0.1	0.09	0.9	i
CCOc1ccc2nc(C)cc(Nc3cccc([N+](=O)[O-])c3)c2c1	-41.8	-2.7	-0.4	-3.35	-7.3	+
Cc1cccc(OCCn2c(=S)[nH]c3ccccc32)c1	-13.6	11.3*	0.8	-0.37	13.7	i
O=C(NCc1ccc(Cl)cc1)c1cc([N+](=O)[O-])ccc1Cl	6.3	-8.4	-1.0	0.19	-6.7	i
COC(=O)c1c(N2C(=O)[C@H]3[C@@H](C2=O)[C@]2(C(=O)Nc4ccc(C)cc42)N2CCC[C@@H]32)sc(C)c1C	0.8	0.2	-0.3	.	-20.1	i
Cc1cc(NS(=O)(=O)c2ccc(NC(=O)c3ccco3)cc2)no1	-3.4	0.0	0.4	1.01	-2.6	+
CCC(=O)NC(c1ccc(OC)c(OC)c1)c1cc(Cl)c2cccnc2c1O (centres undefined)	-31.7	-3.4	0.1	-1.52	40.2*	i
CSc1nnc(C)c(/C=C/Nc2ccc(F)cc2)n1	-6.1	-3.0	2.6	.	-13.6	i
N#Cc1c(-c2ccccc2)nc(SCC(=O)Nc2ccccc2)[nH]c1=O	-2.5	-0.7	0.3	-0.09	1.5	i
Cc1ccccc1-n1c(SCC(=O)NCc2cccs2)nc2ccccc2c1=O	8.2	-1.9	0.4	0.32	30.4*	i
Cc1cccc(N(C(=O)Nc2ccc(Cl)cc2)C2=NCC(C)S2)n1 (centres undefined)	-7.0	-1.5	0.0	-0.15	5.6	i
N#CC(C(N)=O)=C1CCCCC1	.	.	.	0.3	75.2*	.
O=C(N/N=C/c1ccc(O)cc1)c1cc(C23CC4CC(CC(C4)C2)C3)[nH]n1	.	.	.	-0.21	-32.8	.
Nc1nc2ccccc2n1/N=C/c1ccc(-c2ccccc2)o1	39.1*	-2.8	-3.2	-0.27	-30.9	i
Cc1cc(NC(=O)CC2(CC(=O)O)CCCC2)n(C)n1	.	.	.	-0.02	3.5	.

Assay outcomes (PubChem BioAssay)
